Measured values as given in the supplement of paper PMC6331611.
“And” between values parts separate entries of the source, which are not always exact repeats. Equal values may be shown once. ± gives the standard deviation of the averaged measurements. The full ranking holds about 1,600 compounds; the median of “normalized intracellular growth (luminescence, IQM-normalized) in RAW264.7 macrophages” is about 1, and the lowest 2% start at about 0.43. What follows is part of a selection rich in the lowest values, with near analogues and random picks from the rest.

Test system: Salmonella enterica serovar Typhimurium SL1344
Test: normalized intracellular growth (luminescence, IQM-normalized) in RAW264.7 macrophages (fraction of plate interquartile mean); higher = more bacterial growth (less inhibition)
Details: 10 µM

| Compound | normalized intracellular growth (time point: T3 (3 h)) | normalized intracellular growth (time point: Tfinal (~6 h)) |
| --- | --- | --- |
| CN1CCN(c2cc3c(cc2F)c(=O)c(C(=O)O)cn3-c2ccc(F)cc2)CC1 | 0.634 ± 0.14 | 0.982 ± 0.093 |
| O=C1c2c(O)cc(CO)cc2C(OC2OC(CO)C(O)C(O)C2O)c2cccc(OC3OC(CO)C(O)C(O)C3O)c21 (stereo not drawn) [CASANTHRANOL [cascaroside A shown]] | 0.997 ± 0.016 | 0.857 ± 0.041 |
| CC(=O)Nc1ccc(S(=O)(=O)Nc2ccc([N+](=O)[O-])cc2)cc1 | 0.992 ± 0.038 | 1.03 ± 0.15 |
| C[C@@H]1C[C@H]2[C@@H]3CCC4=CC(=O)C=C[C@]4(C)[C@@]3(F)[C@@H](O)C[C@]2(C)[C@@]1(O)C(=O)CO | 1 ± 0.062 | 0.99 ± 0.075 |
| C[C@@H]1NC(=O)[C@@H](N)CNC(=O)[C@H](C2CCNC(=N)N2)NC(=O)/C(=C/NC(N)=O)NC(=O)[C@H](CNC(=O)CC(N)CCCN)NC1=O.N=C1NCC[C@H]([C@@H]2NC(=O)/C(=C/NC(N)=O)NC(=O)[C@H](CNC(=O)C[C@@H](N)CCCN)NC(=O)[C@H](CO)NC(=O)[C@@H](N)CNC2=O)N1 | 0.976 ± 0.016 | 0.966 ± 0.059 |
| CCCc1nc(C(C)(C)O)c(C(=O)O)n1Cc1ccc(-c2ccccc2-c2nnn[nH]2)cc1 | 1.027 ± 0.0089 | 1.118 ± 0.0057 |
| O=C1c2ccccc2C(=O)C1c1ccc(Br)cc1 | 1.08 ± 0.047 | 1.15 ± 0.21 |
| O=C([O-])[C@H]1/C(=C/CO)O[C@@H]2CC(=O)N21.[Li+] | 1.02 ± 0.099 | 0.812 ± 0.11 |
| NCCCC(=O)O [gamma-AMINOBUTYRIC ACID] | 0.9762 ± 0.0094 | 1.05 ± 0.096 |
| COc1ccc(Cc2cnc(N)nc2N)cc1OC | 0.784 ± 0.028 | 0.17 ± 0.021 |
| CN(C)[C@@H]1C(O)=C(C(N)=O)C(=O)[C@@]2(O)C(O)=C3C(=O)c4c(O)cccc4[C@@](C)(O)[C@H]3C[C@@H]12 | 0.598 ± 0.062 | 0.209 ± 0.048 |
| C=C1CC[C@H](O)C/C1=C/C=C1\CCC[C@]2(C)[C@@H]([C@H](C)/C=C/[C@H](C)C(C)C)CC[C@@H]12 | 1.04 ± 0.059 | 1.2 ± 0.086 |
| FCOC(C(F)(F)F)C(F)(F)F | 1.01 ± 0.052 | 0.806 ± 0.18 |
| CC(O)(CC(=O)O)CC(=O)O | 0.971 ± 0.034 | 1.02 ± 0.061 |
| C[C@@H]1CC2C3C[C@H](F)C4=CC(=O)C=C[C@]4(C)[C@@]3(F)[C@@H](O)C[C@]2(C)[C@@]1(O)C(=O)COC(=O)C(C)(C)C (stereo partly drawn) | 0.961 ± 0.055 | 0.888 ± 0.12 |
| CN(C)CC[C@@H](c1ccc(Cl)cc1)c1ccccn1 | 1 and 1.05 | 1.01 and 0.736 |
| CCn1cc(C(=O)O)c(=O)c2cc(F)c(N3CCNCC3)cc21 | 1.07 ± 0.028 | 1.19 ± 0.029 |
| NCC(=O)CCC(=O)O | 1.09 ± 0.029 | 1.02 ± 0.042 |
| O=C(O)c1cc(O)c2c(c1)[C@H]([C@H]1c3cc(C(=O)O)cc(O)c3C(=O)c3c(O[C@@H]4O[C@H](CO)[C@@H](O)[C@H](O)[C@H]4O)cccc31)c1cccc(O[C@@H]3O[C@H](CO)[C@@H](O)[C@H](O)[C@H]3O)c1C2=O | 0.957 ± 0.08 | 0.961 ± 0.026 |
| CC1(C)S[C@@H]2[C@H](N3C(=O)[C@@H](c4ccccc4)NC3(C)C)C(=O)N2[C@H]1C(=O)O | 1 ± 0.031 | 0.974 ± 0.056 |
| O=C(O)c1cn(-c2ccc(F)cc2)c2cc(N3CCNCC3)c(F)cc2c1=O | 1.1 ± 0.081 | 0.00781 ± 0.0016 |
| C[C@]12C=CC(=O)C=C1CC[C@@H]1[C@@H]2[C@@H](O)C[C@@]2(C)[C@H]1CC[C@]2(O)C(=O)COC(=O)CCC(=O)O | 1.02 ± 0.016 | 0.815 ± 0.11 |
| NC(=O)CCCCC1CCSS1 (stereo not drawn) | 0.996 ± 0.093 | 0.817 ± 0.12 |
| CN(C)c1ccc2nc3ccc(=[N+](C)C)cc-3sc2c1 | 1.29 ± 0.088 | 1.4 ± 0.2 |
| NCCCC(O)(P(=O)(O)O)P(=O)(O)O | 0.994 ± 0.083 | 1.12 ± 0.14 |
| O=C(N[C@H](CO)[C@H](O)c1ccc([N+](=O)[O-])cc1)C(Cl)Cl | 0.927 ± 0.049 | 0.163 ± 0.022 |
| CN(C)c1ccc(C(=C2C=CC(=[N+](C)C)C=C2)c2ccc(N(C)C)cc2)cc1 | 0.8927 ± 0.0022 | 0.931 ± 0.03 |
| C[C@@H]1CN(c2c(F)c(N)c3c(=O)c(C(=O)O)cn(C4CC4)c3c2F)C[C@H](C)N1 | 1.08 ± 0.037 | 0.0132 ± 0.002 |
| CCCCC1=NC2(CCCC2)C(=O)N1Cc1ccc(-c2ccccc2-c2nnn[nH]2)cc1 | 1.06 ± 0.014 | 1.14 ± 0.22 |
